From PubChem BioAssay (NCI) come the findings set out here.

Molecules are shown by their SMILES. Compounds without any hit were thinned out: in the full panel of roughly 83,000, 20% have a hit.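 Step 1: grow cells in 96-well plates. Step 2: add test compound at a single concentration. Step 3: incubate 48 h. Step 4: record percent growth.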 A number with no mark means an inactive call. Activity calls are given as the source filed them. Rule for the calls: active = growth percent below 10; inactive = the rest.

Assay in all cases: NCI-60 one-dose screen, 48 h (100 = growth as untreated, 0 = no growth, -100 = all killed)
One experiment has as its system NCI-H322M lung. Particulars: 10 µM unless noted.
Another experiment has as its system COLO 205 colon. The settings on record: 10 µM.
The subject of another experiment is K-562 leukemia. The settings on record: 10 µM unless noted.
The next experiment relates to U251 CNS. Particulars: 10 µM unless noted.
Another experiment relates to TK-10 renal. Particulars: 10 µM unless noted.
Another experiment deals with MOLT-4 leukemia. The settings on record: 10 µM.
A further experiment relates to SR leukemia. Particulars: 10 µM.
The test system of a further experiment is SK-OV-3 ovarian. Particulars: 10 µM unless noted.
The test system of a further experiment is IGROV1 ovarian. The settings on record: 10 µM.
The subject of another experiment is HS 578T breast. The settings on record: 10 µM unless noted.
The next experiment has as its system BT-549 breast. The settings on record: 10 µM.
The next experiment deals with SW-620 colon. Particulars: 10 µM unless noted.
The subject of the next experiment is HCT-116 colon. Particulars: 10 µM unless noted.
The subject of another experiment is LOX IMVI melanoma. The settings on record: 10 µM unless noted.
The next experiment deals with CAKI-1 renal. The settings on record: 10 µM unless noted.
The test system of a further experiment is CCRF-CEM leukemia. The settings on record: 10 µM unless noted.
In a further experiment the test system is NCI-H522 lung. The settings on record: 10 µM unless noted.
A further experiment relates to EKVX NSCLC. The settings on record: 10 µM unless noted.

For `NC(=O)NC(=O)CI`, the growth in the experiment on NCI-H322M lung is 119%; in the experiment on COLO 205 colon, -62.4% (active); in the experiment with K-562 leukemia, 17.7%; in the experiment with U251 CNS it was 94.7%; in the experiment with TK-10 renal it was 88.6%; in the experiment with MOLT-4 leukemia it was 13.8%. Further, the growth in the experiment with SR leukemia is 25.9%; in the experiment with SK-OV-3 ovarian it was 111%; in the experiment with IGROV1 ovarian, 69.5%; in the experiment with HS 578T breast it was 94.3%; with BT-549 breast, 85.8%; in the experiment with SW-620 colon it was 27.6%. Moreover, in the experiment on HCT-116 colon, the growth was 36.8%.

As to `O=C(NCc1ccc([N+](=O)[O-])cc1)Nc1ccc(S(=O)(=O)F)cc1`, the growth in the experiment with NCI-H322M lung was 88.3%; with COLO 205 colon, 107%; with K-562 leukemia it was 93%; with U251 CNS it was 85.7%; in the experiment with LOX IMVI melanoma it was 92.9%; with CAKI-1 renal it was 78%. In addition, the growth in the experiment on CCRF-CEM leukemia is 81.4%; with MOLT-4 leukemia, 87.3%; in the experiment with SR leukemia, 79.1%; in the experiment on SK-OV-3 ovarian, 94.9%; with IGROV1 ovarian, 94.8%; in the experiment on BT-549 breast, 94.9%. In addition, the figures for the growth in the experiment with SW-620 colon and in the experiment with HCT-116 colon were 91.8% and 82.2%, respectively.

In the case of `Cc1cc(NC(=O)CCc2ccc(N3C(N)=NC(N)=NC3(C)C)cc2)ccc1S(=O)(=O)F`, the growth with NCI-H322M lung was 29.7%; with NCI-H522 lung, -17.2% (active); in the experiment on COLO 205 colon, 36%; in the experiment with K-562 leukemia, 22.8%; in the experiment with U251 CNS, 24.2%; in the experiment with LOX IMVI melanoma, 18.1%. The growth with EKVX NSCLC was 58.8%; with CAKI-1 renal, 34.2%; in the experiment with CCRF-CEM leukemia, -13% (active); with MOLT-4 leukemia it was 21.6%; in the experiment with SR leukemia it was -23.7% (active); in the experiment on SK-OV-3 ovarian it was 67.3%. Moreover, the growth in the experiment on HS 578T breast is 74.7%; with SW-620 colon, 23.1%; with HCT-116 colon, 18.3%.

For the compound `C[C@]12CCC(=O)CC1CC[C@@H]1C2CC[C@@]2(C)C1CC[C@@H]2OC(=O)CC[Se][Se]CCC(=O)O[C@H]1CCC2[C@@H]3CCC4CC(=O)CC[C@]4(C)C3CC[C@@]21C` (stereo not given in full), the growth with NCI-H322M lung is 84.1%; in the experiment on NCI-H522 lung, 88.3%; with COLO 205 colon, 122%; in the experiment with U251 CNS, 81.3%; in the experiment with LOX IMVI melanoma, 80.8%; in the experiment with EKVX NSCLC, 31.9%. The growth in the experiment on TK-10 renal is 77.4%; in the experiment with CAKI-1 renal it was 84.6%; with CCRF-CEM leukemia, 100%; with MOLT-4 leukemia, 90.1%; in the experiment with SK-OV-3 ovarian, 160%; in the experiment on IGROV1 ovarian it was 97.3%. In addition, the growth with HS 578T breast was 52.9%; in the experiment on SW-620 colon it was 122%; in the experiment on HCT-116 colon, 95.5%.

Regarding `Cc1cc(NC(=O)/C=C/c2ccc([N+](=O)[O-])cc2)ccc1S(=O)(=O)F`, the growth was 84.8% with NCI-H322M lung; 102% with COLO 205 colon; 94.7% in the experiment with K-562 leukemia; 102% in the experiment with U251 CNS; 102% in the experiment on LOX IMVI melanoma; 96.2% in the experiment on TK-10 renal. Further, the growth with CAKI-1 renal was 114%; in the experiment on CCRF-CEM leukemia, 98.2%; in the experiment with MOLT-4 leukemia, 89.5%; in the experiment with SR leukemia, 81.3%; with IGROV1 ovarian, 101%; in the experiment with BT-549 breast, 106%. The growth with SW-620 colon was 110%; in the experiment on HCT-116 colon, 113%.

For the compound `COc1ccc(-c2ccc(OC)c(OC)c2OC)cc1`, the growth in the experiment on NCI-H322M lung is 36%; with COLO 205 colon, -13.5% (active); with K-562 leukemia it was 10.1%; with U251 CNS it was 22.9%; in the experiment with LOX IMVI melanoma, 16.5%; with EKVX NSCLC, 52.4%. For the same compound, the growth in the experiment on TK-10 renal is 16.2%; in the experiment with CAKI-1 renal, 15.1%; in the experiment on CCRF-CEM leukemia, 10.1%; in the experiment on MOLT-4 leukemia, 22.7%; with SR leukemia, 16.9%; with SK-OV-3 ovarian, 7.71% (active). The growth with IGROV1 ovarian was 37.1%; in the experiment with BT-549 breast, 20.2%; in the experiment with SW-620 colon, 11.6%; in the experiment with HCT-116 colon, 15.3%.

As to `CC(C)N=C(NC(C)C)N1CC1`, the growth in the experiment on NCI-H322M lung was 118%; with NCI-H522 lung, 98.2%; in the experiment with K-562 leukemia, 124%; with U251 CNS, 105%; with LOX IMVI melanoma it was 116%; with EKVX NSCLC, 102%. In addition, the growth with TK-10 renal was 122%; in the experiment on CAKI-1 renal, 99.3%; with CCRF-CEM leukemia, 116%; in the experiment with MOLT-4 leukemia, 105%; in the experiment with SR leukemia, 122%; in the experiment with SK-OV-3 ovarian, 115%. Besides, the growth was 123% with IGROV1 ovarian; 107% in the experiment on HS 578T breast; 114% in the experiment on BT-549 breast; 110% in the experiment on SW-620 colon; 111% in the experiment on HCT-116 colon.

For `CCC(C)[C@H]1O[C@]2(C=C[C@@H]1C)C[C@@H]1C[C@@H](C/C=C(\C)[C@@H](OC3C[C@H](OC)C(O[C@H]4C[C@H](OC)[C@@H](O)[C@H](C)O4)[C@H](C)O3)[C@@H](C)/C=C/C=C3\CO[C@@H]4[C@H](O)C(C)=C[C@@H](C(=O)O1)[C@]34O)O2` (stereo not given in full), the growth in the experiment on NCI-H322M lung is 25.7%; in the experiment with NCI-H522 lung, -28.8% (active); in the experiment on COLO 205 colon it was -64.5% (active); with U251 CNS, -16% (active); with LOX IMVI melanoma, -93.1% (active); with EKVX NSCLC, 14.6%. In addition, the growth was 13.7% in the experiment on TK-10 renal; 19.8% in the experiment with CAKI-1 renal; -26.6% (active) in the experiment with MOLT-4 leukemia; -28.1% (active) in the experiment on SR leukemia; 12.6% with SK-OV-3 ovarian; 13% in the experiment with IGROV1 ovarian. For the same compound, the growth in the experiment on HS 578T breast was -13% (active); in the experiment with BT-549 breast it was -39.1% (active); in the experiment with SW-620 colon, -72% (active); in the experiment with HCT-116 colon, -81.1% (active).

For `CNC(=O)Oc1ccccc1`, the growth in the experiment on NCI-H322M lung was 107%; in the experiment with COLO 205 colon, 104%; with K-562 leukemia, 109%; in the experiment on U251 CNS, 108%; in the experiment with LOX IMVI melanoma, 106%; in the experiment with TK-10 renal it was 122%. The growth in the experiment with CAKI-1 renal was 113%; in the experiment with CCRF-CEM leukemia, 111%; with MOLT-4 leukemia, 106%; in the experiment on SR leukemia it was 99%; in the experiment on SK-OV-3 ovarian, 108%; with IGROV1 ovarian, 116%. For the same compound, the growth with BT-549 breast is 105%.

In the case of `O=C1NC(=O)C(CN2C(=O)C3(c4ccccc42)[C@H](Cl)C(=O)N3c2ccccc2)C(=O)N1` (stereo not given in full), the growth is 90.6% in the experiment with NCI-H322M lung; 51.4% in the experiment on NCI-H522 lung; 65.5% in the experiment with K-562 leukemia; 72.6% in the experiment on U251 CNS; 50.2% in the experiment on LOX IMVI melanoma; 79.3% in the experiment with EKVX NSCLC. Moreover, the growth in the experiment with TK-10 renal was 121%; in the experiment on CAKI-1 renal, 85.7%; in the experiment on CCRF-CEM leukemia, 54.4%; with MOLT-4 leukemia it was 62.5%; with SR leukemia, 15.2%; in the experiment with SK-OV-3 ovarian, 83.1%. The growth was 49.4% with IGROV1 ovarian; 71% in the experiment with HS 578T breast; 72.3% in the experiment on BT-549 breast; 72.5% in the experiment on SW-620 colon; 79.9% in the experiment on HCT-116 colon.
